Assay outcomes as filed in PubChem.
Sampled rows, rich in hits. Any-hit rate of the full collection: about 2.3%.
M1 ag: activates human CHRM1 receptor. P11229. CHO-K1 hM1, Fluo-8 calcium fluorescence, agonist mode; 0% DMSO, 100% acetylcholine EC100. 360,000 compounds, 0.33% hits. activation, % at 3 µM;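 active = activation above the run's mean compound activation plus 3 SD, cut at about 16% in these data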;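 also: peak over basal fluorescence ratio within a 140 s kinetic read after compound addition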
Target sequence (P11229 whole entry, looked up): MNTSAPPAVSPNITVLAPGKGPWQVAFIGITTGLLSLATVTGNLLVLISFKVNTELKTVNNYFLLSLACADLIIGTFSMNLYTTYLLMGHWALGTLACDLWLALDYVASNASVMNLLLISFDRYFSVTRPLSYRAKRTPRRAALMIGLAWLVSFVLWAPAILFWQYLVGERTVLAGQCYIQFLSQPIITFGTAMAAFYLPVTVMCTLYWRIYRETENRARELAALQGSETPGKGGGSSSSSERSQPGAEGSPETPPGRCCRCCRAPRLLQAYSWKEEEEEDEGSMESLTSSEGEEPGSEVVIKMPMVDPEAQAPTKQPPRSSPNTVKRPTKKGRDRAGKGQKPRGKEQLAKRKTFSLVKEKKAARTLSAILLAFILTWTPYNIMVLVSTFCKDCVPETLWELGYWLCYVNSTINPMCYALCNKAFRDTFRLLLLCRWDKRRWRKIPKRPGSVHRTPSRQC
CHO-K1 Ca antag: counter-screen for M1 antagonists: effect in parental CHO-K1 cells. ATP-induced calcium, Fluo-8 fluorescence. inhibition, % at 3 µM. 360,000 compounds, 0.6% hits;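 active = inhibition above a per-plate cutoff, the plate's mean sample inhibition plus 3 SD, cut at about 24% in these data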;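 also: 0% = DMSO plus EC80 ATP and 100% = DMSO alone without ATP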
M1 PAM: potentiates human M1 receptor response to acetylcholine. P11229. CHO-K1 hM1, Fluo-8 calcium fluorescence, ACh EC20; 0% = ACh EC20, 100% = maximal ACh. activation, % at 3 µM. 360,000 compounds, 0.088% hits; in the data active = activation above about 19%, passing the limit was not always enough
CHRM1 antagonist: antagonists of human M1 muscarinic receptor | P11229 | CHO-K1 hM1, Fluo-8 calcium fluorescence, ACh EC80 antagonist | inhibition, % at 3 µM | 360,000 compounds, 1.3% hits;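 active = percent inhibition above its own plate's cutoff, namely the mean of that plate's compound wells plus 3 SD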;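 also: peak over basal fluorescence ratio during 140 s after agonist addition; 0% = ACh EC80 plus DMSO and 100% = DMSO alone without agonist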
CHO-K1 Ca ag: counter-screen for M1 agonists: effect in parental CHO-K1 cells; AID 602248; 360,000 compounds, 0.48% hits; activation, % at 3 µM; Fluo-8 calcium fluorescence; scaled to maximal ATP response, vehicle zero; in the data active = activation above about 15%;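 also: untransfected CHO-K1 host cells lacking M1 receptor as counterscreen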
CHO-K1 Ca PAM: M1 PAM counterscreen hit in parental CHO-K1 cells; ATP EC20, Fluo-8 calcium fluorescence; 0% at ATP EC20, 100% at ATP max; activation, % at 3 µM; 360,000 compounds, 0.02% hits; AID 602247;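 active = activation above the run cutoff, the mean activation of all test compounds plus 3 SD, cut at about 40% in these data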;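 also: peak over basal fluorescence ratio in a 140 s read after ATP addition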
* hit, by the source's call.

SMILES	M1 ag	CHO-K1 Ca antag	M1 PAM	CHRM1 antagonist	CHO-K1 Ca ag	CHO-K1 Ca PAM
CCOC(=O)N1CCC(NC2CCCCCCC2)CC1	-7	-4	-27	74*	2	1
CC1CCCN(CCCNC(=O)c2ccc3c(c2)N(Cc2ccc(F)cc2)C(=O)c2ccccc2S3=O)C1 (stereo unspecified)	-6	-16	-23	42*	0	-13
Cc1ccc(S(=O)(=O)Nc2ccc3c(c2)nc(CCN2CCCCC2)n3C)cc1	-7	5	-11	15	0	-2
CC(=O)NCCC(=O)NCC1(N(C)Cc2ccccc2)Cc2ccccc2C1	-5	-7	8	-22	16*	21
Oc1ccccc1N1CCN(C(=S)NCCc2ccccc2)CC1	-2	28*	-13	13	3	-16
CC(C)(C)c1ccc(S(=O)(=O)Nc2ccc(C(O)(C(F)(F)F)C(F)(F)F)cc2)cc1	-2	-21	-3	-1	0	7
Cc1cccn2cc(CNC(=O)C3CCCCC3)nc12	-4	14	3	0	19*	0
CC[N+](C)(CC)CCC(c1ccccc1)C1CCCCC1 (stereo unspecified)	-9	-8	-29	100*	1	28
CCc1ccc(N=C2NC(=O)/C(=C/c3cc(OC)c(O)c(OC)c3)S2)cc1	1	1	-4	7	12	4
CCC1CCCCN1CCCNC(=O)c1ccc2c(c1)N(Cc1ccc(F)cc1)C(=O)c1ccccc1S2=O (stereo unspecified)	-7	-6	-22	71*	0	0
CC(C)CSCC1OC(n2cnc3c(N)nccc32)C(O)C1O (stereo unspecified)	-3	14	4	1	0	-15
COc1cc(NC(=O)c2ccc(-c3ccc(F)c(F)c3)c3ccoc23)cc(OC)c1OC	2	-2	15	-18	-1	8
COc1ccc(C(=O)/C=C/c2ccccc2)c(OC)c1	-3	-2	2	-4	0	13
Cc1cccc(-c2cnc(C(O)c3ccc(-c4ccccc4)cc3)[nH]2)c1 (stereo unspecified)	-3	-20	5	-14	2	26
CCN(CC)CCCN(Cc1cc2cc3c(cc2[nH]c1=O)OCO3)C(=S)NCCCOC	-9	24*	3	0	0	-22
COc1ccc(CSc2nc(C)cc(=O)[nH]2)cc1Br	-3	-3	4	-7	19*	18
CN(C)c1ccc(CC(=O)N2CCCCC2c2cc(C(=O)Nc3ccccc3)no2)cc1 (stereo unspecified)	-5	3	-5	0	2	-4
CCn1cnc2sc(C(=O)Oc3cccc(C)c3)c(C)c2c1=O	-8	3	16	-5	15*	17
COc1ccc(Cc2nnc(NC(=O)c3ccccc3Cl)s2)cc1OC	-2	-1	8	-15	22*	16
CC1CCCCN1CCNC(=O)c1cc2c(-c3ccccc3F)nn(C)c2s1 (stereo unspecified)	-6	0	0	1	1	-1
COc1ccc(CN2CCN(C(=O)CCC(=O)Nc3nnc(C4CCCCC4)s3)CC2)cc1F	-2	-15	-17	34*	5	27
Cc1ccc(C2(c3ccc(C)cc3)CC2C(=O)Nc2ccc([N+](=O)[O-])cc2O)cc1 (stereo unspecified)	3	18	-20	25*	9	0
O=C(/C=C/c1ccccc1)c1ccc2c(c1)OCO2	-2	-4	17	-4	1	16
C#CCN(C[C@H]1[C@H](OC(=O)NCc2ccccc2)[C@H](OC(=O)NCc2ccccc2)C[C@@H](C(=O)OC)[C@H]1C(=O)OC)S(=O)(=O)c1ccc(C)cc1	1	38*	10	-4	0	-7
Cc1cn([C@H]2C[C@H](O)[C@@H](/C=C/C(=O)NCCN3CCCCC3)O2)c(=O)[nH]c1=O	-6	-8	6	-27	1	15
CC1CCCC(NC(=O)c2ccc3c(SCC(=O)O)c4c(nc3c2)CCC4)C1C (stereo unspecified)	-2	-11	-6	39*	0	11
COc1cc(Cl)c(CN2CCC(CO)(CCOc3ccccc3)CC2)cc1OC	-7	-5	0	-4	3	15
